# Test results from the supplement of paper PMC3616981.
# ± gives the standard deviation of the averaged measurements.
# Compound: CC(C)c1cccc(C(C)C)c1N1C(=O)c2ccc(O)cc2C1=O
# Assay: BioMAP readout fold decrease vs vehicle (vehicle/treated); higher = stronger decrease of the readout vs vehicle (values <1 mean increase)
# Protocol: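 BioSeek BioMAP human primary cell (co-)culture systems (3C, 4H, LPS, SAg, BE3C, CASM3C, hDFCGF, KF3CT) treated with 5HPP-33 at 1.48, 4.44, 13.3 and 40 µM. Read-outs are protein levels by ELISA, proliferation and SRB total protein. Duplicate rows per assay are averaged as replicates. Tested in ToxCast Phase II for this study; exposure time not stated.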
# 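Further: Co-cultures of keratinocytes, bronchial epithelial and smooth muscle cells, fibroblasts, HUVECs and PBMCs under stimuli like LPS, TNF-α, IFN-γ, IL-1β, TGF-β or EGF, SRB reflecting cytotoxicity.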
Target,BioMAP readout fold decrease (1.48 µM),BioMAP readout fold decrease (4.44 µM),BioMAP readout fold decrease (13.3 µM),BioMAP readout fold decrease (40 µM)
hDFCGF_IL8,1.03 ± 0.018,0.964 ± 0.017,0.8858 ± 0.0045,0.9866 ± 0.0065
CASM3C_SRB,1.022 ± 0.0094,1.1 ± 0.012,1.07 ± 0.023,1.41 ± 0.047
3C_ICAM1,1.05 ± 0.025,1.05 ± 0.019,1.02 ± 0.013,1.08 ± 0.087
3C_Eselectin,1.04 ± 0.051,1.056 ± 0.0015,0.99 ± 0.023,1.39 ± 0.034
SAg_PBMCCytotoxicity,0.998 ± 0.065,1.01 ± 0.078,0.879 ± 0.028,0.894 ± 0.028
KF3CT_SRB,1.012 ± 0.0046,1.011 ± 0.0045,1.0454 ± 0.00028,1.53 ± 0.21
3C_TissueFactor,0.903 ± 0.018,0.906 ± 0.021,0.943 ± 0.014,1.43 ± 0.2
SAg_MIG,1.05 ± 0.017,1.04 ± 0.012,1.07 ± 0.034,7.73 ± 1.1
4H_uPAR,1.2 ± 0.045,1.3 ± 0.038,1.361 ± 0.0024,2.33 ± 0.26
SAg_IL8,1.12 ± 0.039,1.19 ± 0.029,0.963 ± 0.026,1.36 ± 0.052
